Drawing on paper PMC7862700, “An all-to-all approach to the identification of sequence-specific readers for epigenetic DNA modifications on cytosine”, this text covers binding signal for 1 sequence.

Assay in all cases: DAPPL (digital affinity profiling via proximity ligation, sequencing); 10 mM Tris-HCl pH 7.5, 50 mM NaCl, 1 mM DTT, 4% glycerol, room temperature, 30 min; GST-TFs on glutathione beads, 16-mer random dsDNA library, 0.1% formaldehyde crosslink after washing; high values mean tight binding
In one experiment the target is T1, FLI1 (Homo sapiens, UniProt Q01543 1-452).
T1 sequence: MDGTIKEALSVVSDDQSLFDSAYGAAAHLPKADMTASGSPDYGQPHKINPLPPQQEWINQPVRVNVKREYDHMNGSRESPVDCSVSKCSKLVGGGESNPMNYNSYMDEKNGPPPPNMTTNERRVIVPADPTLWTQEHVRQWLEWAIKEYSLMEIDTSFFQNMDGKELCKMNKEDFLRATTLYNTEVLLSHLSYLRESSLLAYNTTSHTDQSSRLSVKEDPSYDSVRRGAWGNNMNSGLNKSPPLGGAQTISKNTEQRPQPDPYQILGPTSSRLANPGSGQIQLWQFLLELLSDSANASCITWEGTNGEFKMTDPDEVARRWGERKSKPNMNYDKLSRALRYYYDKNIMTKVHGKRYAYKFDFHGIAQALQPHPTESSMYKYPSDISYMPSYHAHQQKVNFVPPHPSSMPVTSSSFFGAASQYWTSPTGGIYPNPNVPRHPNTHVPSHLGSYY
The note with it: protein: recombinant; tags: N-terminal GST; dsDNA, one strand shown. Summed up:
(§1)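 The binding signal reported is, for every hexamer, its read frequency for a factor over its read frequency for the tag-only sample. Reads came from pools of yeast-expressed, GST-fused human transcription factors on glutathione beads, barcoded with DNA and mixed with that sample, which were incubated with 200 nmole of a random double-stranded 16-mer DNA library in Tris/NaCl/DTT/glycerol buffer at room temperature for 30 min. After washing, the pools were crosslinked with 0.1% formaldehyde, proximity-ligated with BsaI/T4 ligase for 1 h at 37 °C, PCR-amplified and sequenced on an Illumina NextSeq500.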

In the next experiment the target is T2, ELK1 (Homo sapiens, UniProt P19419 1-428).
T2 sequence: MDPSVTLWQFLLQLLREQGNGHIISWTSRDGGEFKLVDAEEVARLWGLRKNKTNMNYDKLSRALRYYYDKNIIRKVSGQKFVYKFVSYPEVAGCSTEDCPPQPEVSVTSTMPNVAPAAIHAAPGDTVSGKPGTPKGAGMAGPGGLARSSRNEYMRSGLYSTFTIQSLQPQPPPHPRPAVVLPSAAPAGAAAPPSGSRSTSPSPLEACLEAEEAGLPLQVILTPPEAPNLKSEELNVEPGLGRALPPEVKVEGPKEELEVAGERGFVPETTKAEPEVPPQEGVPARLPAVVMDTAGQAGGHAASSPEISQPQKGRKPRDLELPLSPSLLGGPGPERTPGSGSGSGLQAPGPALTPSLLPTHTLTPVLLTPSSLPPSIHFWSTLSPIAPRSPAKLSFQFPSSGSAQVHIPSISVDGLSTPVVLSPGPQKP
Conditions: protein: recombinant; tags: N-terminal GST; dsDNA, one strand shown. In short, it runs like this: as §1

The target of the next experiment is T3, GABPA (Homo sapiens, UniProt Q06546 1-454).
T3 sequence: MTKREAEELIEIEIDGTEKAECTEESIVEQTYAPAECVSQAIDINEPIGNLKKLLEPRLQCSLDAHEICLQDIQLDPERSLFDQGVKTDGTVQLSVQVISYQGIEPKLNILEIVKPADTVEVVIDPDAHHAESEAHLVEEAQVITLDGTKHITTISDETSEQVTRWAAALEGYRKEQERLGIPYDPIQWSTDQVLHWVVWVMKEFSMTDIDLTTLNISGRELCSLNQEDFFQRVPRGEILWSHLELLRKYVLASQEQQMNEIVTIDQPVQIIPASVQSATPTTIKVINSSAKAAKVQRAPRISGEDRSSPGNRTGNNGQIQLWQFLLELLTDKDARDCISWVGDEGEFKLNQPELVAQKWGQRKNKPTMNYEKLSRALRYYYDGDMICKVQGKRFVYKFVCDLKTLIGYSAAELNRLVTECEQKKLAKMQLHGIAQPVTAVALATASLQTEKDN
The note with it: protein: recombinant; tags: N-terminal GST; dsDNA, one strand shown. In short, it runs like this: as §1

The next experiment has as its target T4, ERG (Homo sapiens, UniProt P11308 1-479).
T4 sequence: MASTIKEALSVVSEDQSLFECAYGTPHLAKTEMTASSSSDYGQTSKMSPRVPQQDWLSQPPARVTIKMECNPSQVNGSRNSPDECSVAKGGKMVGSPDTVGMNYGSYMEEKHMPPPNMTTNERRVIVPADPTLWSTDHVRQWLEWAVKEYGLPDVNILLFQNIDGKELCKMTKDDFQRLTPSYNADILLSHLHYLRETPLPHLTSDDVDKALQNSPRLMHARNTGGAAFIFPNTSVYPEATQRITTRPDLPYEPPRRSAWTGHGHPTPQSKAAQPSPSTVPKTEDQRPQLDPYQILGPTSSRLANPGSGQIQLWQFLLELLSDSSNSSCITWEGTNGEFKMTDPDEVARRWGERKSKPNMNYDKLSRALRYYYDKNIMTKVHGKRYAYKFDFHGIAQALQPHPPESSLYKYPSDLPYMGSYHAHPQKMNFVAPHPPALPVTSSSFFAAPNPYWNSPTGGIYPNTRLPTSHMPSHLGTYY
Conditions: protein: recombinant; tags: N-terminal GST; dsDNA, one strand shown. In short, it runs like this: as §1

In the next experiment the target is ELF1 (Homo sapiens, UniProt P32519 1-619). Conditions: protein: recombinant; tags: N-terminal GST; dsDNA, one strand shown. In short, it runs like this:
as §1

A further experiment has as its target T5, EHF (Homo sapiens, UniProt Q9NZC4 1-300).
T5 sequence: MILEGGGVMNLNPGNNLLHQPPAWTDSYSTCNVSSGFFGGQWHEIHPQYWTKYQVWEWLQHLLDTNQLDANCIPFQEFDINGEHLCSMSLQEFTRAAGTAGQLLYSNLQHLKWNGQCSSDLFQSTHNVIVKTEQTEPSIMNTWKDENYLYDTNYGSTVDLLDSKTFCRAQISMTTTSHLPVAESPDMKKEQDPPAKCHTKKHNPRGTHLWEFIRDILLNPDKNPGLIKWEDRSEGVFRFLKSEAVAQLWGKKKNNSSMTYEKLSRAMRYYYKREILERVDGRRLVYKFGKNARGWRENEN
The note with it: protein: recombinant; tags: N-terminal GST; dsDNA, one strand shown. Summed up:
as §1

In a further experiment the target is SPI1 (Homo sapiens, UniProt P17947 1-270). The note with it: protein: recombinant; tags: N-terminal GST; dsDNA, one strand shown. Summed up: as §1
The next experiment addresses SPIB (Homo sapiens, UniProt Q01892 1-262). Conditions: protein: recombinant; tags: N-terminal GST; dsDNA, one strand shown. Summed up:
as §1

A further experiment concerns the target T6, ELK3 (Homo sapiens, UniProt P41970 1-407).
T6 sequence: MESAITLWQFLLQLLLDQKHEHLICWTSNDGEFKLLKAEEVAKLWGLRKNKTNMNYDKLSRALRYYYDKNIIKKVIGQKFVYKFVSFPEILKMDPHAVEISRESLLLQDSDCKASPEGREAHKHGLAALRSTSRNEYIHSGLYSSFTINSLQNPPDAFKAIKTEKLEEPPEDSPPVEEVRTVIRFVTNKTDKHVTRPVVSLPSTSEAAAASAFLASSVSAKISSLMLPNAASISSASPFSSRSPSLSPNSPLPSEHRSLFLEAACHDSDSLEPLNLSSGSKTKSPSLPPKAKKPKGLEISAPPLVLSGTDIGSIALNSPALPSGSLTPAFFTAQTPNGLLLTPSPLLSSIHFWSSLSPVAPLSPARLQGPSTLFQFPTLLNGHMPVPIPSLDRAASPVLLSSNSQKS
The note with it: protein: recombinant; tags: N-terminal GST; dsDNA, one strand shown. Summed up:
as §1

The target of another experiment is ETV5 (Homo sapiens, UniProt P41161 1-510). The note with it: protein: recombinant; tags: N-terminal GST; dsDNA, one strand shown. In short, it runs like this:
as §1

The next experiment deals with HSF1 (Homo sapiens, UniProt Q00613 1-529). The note with it: protein: recombinant; tags: N-terminal GST; chain copies: 3; dsDNA, one strand shown. Summed up:
as §1

A further experiment has as its target T7, SPIC (Homo sapiens, UniProt Q8N5J4 1-248).
T7 sequence: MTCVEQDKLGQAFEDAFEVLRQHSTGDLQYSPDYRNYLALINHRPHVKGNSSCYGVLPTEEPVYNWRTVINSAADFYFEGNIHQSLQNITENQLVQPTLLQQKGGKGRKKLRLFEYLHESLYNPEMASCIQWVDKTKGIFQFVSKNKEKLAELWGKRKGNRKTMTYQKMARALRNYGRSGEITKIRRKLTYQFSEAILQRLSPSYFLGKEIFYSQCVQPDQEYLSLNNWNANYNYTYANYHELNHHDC
Conditions: protein: recombinant; tags: N-terminal GST; dsDNA, one strand shown. In short, it runs like this: as §1

Another experiment has as its target ELF4 (Homo sapiens, UniProt Q99607 1-663). Conditions: protein: recombinant; tags: N-terminal GST; dsDNA, one strand shown. In short, it runs like this: as §1
For another experiment, the target named is T8, ELK4 (Homo sapiens, UniProt P28324-2 1-405).
T8 sequence: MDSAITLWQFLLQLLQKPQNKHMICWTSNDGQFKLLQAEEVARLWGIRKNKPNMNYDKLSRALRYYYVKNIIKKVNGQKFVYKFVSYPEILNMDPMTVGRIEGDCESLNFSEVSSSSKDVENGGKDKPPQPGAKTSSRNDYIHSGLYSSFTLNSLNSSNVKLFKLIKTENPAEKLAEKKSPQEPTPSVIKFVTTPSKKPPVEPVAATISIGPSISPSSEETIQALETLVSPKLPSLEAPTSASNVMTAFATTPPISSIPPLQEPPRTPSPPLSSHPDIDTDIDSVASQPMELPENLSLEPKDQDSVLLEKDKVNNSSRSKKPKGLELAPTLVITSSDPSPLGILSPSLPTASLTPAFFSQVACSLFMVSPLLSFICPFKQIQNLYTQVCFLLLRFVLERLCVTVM
The note with it: protein: recombinant; tags: N-terminal GST; dsDNA, one strand shown. In short, it runs like this:
as §1

Another experiment deals with T9, ETV2 (Homo sapiens, UniProt O00321 1-342).
T9 sequence: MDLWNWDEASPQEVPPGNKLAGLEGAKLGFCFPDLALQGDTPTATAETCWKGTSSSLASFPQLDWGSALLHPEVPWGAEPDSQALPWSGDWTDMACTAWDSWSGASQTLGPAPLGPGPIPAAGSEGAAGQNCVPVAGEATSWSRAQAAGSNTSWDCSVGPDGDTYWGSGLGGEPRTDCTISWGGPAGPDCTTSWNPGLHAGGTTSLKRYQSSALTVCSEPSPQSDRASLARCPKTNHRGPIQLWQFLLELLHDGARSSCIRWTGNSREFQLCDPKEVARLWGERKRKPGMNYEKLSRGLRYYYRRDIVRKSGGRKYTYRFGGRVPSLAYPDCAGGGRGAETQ
Conditions: protein: recombinant; tags: N-terminal GST; dsDNA, one strand shown. Summed up: as §1

The target of the next experiment is T10, ELF3 (Homo sapiens, UniProt P78545 1-371).
T10 sequence: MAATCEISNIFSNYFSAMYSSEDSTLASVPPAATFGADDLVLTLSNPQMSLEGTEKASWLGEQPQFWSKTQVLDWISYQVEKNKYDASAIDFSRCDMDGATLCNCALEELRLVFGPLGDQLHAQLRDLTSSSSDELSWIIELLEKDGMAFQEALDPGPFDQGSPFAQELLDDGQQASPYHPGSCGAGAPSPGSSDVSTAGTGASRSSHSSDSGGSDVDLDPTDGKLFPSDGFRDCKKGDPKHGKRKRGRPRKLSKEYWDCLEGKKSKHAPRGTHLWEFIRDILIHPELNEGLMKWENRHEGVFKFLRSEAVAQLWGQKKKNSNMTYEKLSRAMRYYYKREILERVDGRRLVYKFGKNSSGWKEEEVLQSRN
The note with it: protein: recombinant; tags: N-terminal GST; dsDNA, one strand shown. In short, it runs like this:
as §1

SPIB, sequence (Q01892 whole entry): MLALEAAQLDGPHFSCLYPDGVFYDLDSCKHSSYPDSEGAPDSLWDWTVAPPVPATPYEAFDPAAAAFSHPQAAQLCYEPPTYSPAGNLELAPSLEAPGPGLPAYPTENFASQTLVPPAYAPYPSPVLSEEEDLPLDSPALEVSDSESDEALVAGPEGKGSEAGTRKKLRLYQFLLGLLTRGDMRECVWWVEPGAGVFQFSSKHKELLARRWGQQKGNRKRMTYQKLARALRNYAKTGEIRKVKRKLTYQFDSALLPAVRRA
HSF1, sequence (Q00613 whole entry): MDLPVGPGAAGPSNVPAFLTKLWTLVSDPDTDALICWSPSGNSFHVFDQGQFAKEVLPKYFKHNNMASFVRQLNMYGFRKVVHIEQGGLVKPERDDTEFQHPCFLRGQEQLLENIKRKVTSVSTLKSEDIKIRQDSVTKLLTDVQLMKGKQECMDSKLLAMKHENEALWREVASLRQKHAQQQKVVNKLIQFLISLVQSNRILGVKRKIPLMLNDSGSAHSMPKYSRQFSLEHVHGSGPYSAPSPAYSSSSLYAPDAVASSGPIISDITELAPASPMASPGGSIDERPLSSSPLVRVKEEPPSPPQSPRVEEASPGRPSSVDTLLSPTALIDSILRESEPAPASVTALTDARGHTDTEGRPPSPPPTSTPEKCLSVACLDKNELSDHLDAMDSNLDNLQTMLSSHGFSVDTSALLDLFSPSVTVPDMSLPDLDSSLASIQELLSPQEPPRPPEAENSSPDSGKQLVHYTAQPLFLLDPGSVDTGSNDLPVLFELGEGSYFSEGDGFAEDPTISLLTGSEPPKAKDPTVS
ELF1, sequence (P32519 whole entry): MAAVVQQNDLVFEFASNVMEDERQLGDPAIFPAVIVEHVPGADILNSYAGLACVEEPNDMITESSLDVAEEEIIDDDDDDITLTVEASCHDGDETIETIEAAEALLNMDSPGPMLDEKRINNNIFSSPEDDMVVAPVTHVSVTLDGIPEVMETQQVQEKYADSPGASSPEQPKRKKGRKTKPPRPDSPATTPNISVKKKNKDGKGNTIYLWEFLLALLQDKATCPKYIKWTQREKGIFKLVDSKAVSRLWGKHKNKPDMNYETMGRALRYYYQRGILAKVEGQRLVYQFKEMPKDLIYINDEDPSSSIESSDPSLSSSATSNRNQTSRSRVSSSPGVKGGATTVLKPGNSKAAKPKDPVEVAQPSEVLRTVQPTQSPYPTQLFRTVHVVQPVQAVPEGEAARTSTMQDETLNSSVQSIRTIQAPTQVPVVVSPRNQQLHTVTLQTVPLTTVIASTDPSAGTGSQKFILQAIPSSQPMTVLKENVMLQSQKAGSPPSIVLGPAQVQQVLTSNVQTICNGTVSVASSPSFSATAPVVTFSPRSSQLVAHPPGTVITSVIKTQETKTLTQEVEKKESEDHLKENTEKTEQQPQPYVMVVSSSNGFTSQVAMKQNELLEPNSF
ETV5, sequence (P41161 whole entry): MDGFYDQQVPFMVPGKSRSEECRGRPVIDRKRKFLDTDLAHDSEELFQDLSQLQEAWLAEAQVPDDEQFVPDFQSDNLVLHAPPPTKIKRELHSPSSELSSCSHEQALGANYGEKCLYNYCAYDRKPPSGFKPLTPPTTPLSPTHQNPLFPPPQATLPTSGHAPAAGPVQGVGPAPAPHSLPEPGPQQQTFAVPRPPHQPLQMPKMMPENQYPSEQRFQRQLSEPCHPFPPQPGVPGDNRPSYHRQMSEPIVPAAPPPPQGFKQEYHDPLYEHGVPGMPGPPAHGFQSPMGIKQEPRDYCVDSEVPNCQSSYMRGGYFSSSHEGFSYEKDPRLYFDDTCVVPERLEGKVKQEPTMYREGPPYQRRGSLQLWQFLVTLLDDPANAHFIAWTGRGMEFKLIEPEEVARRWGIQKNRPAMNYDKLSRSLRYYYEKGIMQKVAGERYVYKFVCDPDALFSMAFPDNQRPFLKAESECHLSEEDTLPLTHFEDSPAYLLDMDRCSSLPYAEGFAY
ELF4, sequence (Q99607 whole entry): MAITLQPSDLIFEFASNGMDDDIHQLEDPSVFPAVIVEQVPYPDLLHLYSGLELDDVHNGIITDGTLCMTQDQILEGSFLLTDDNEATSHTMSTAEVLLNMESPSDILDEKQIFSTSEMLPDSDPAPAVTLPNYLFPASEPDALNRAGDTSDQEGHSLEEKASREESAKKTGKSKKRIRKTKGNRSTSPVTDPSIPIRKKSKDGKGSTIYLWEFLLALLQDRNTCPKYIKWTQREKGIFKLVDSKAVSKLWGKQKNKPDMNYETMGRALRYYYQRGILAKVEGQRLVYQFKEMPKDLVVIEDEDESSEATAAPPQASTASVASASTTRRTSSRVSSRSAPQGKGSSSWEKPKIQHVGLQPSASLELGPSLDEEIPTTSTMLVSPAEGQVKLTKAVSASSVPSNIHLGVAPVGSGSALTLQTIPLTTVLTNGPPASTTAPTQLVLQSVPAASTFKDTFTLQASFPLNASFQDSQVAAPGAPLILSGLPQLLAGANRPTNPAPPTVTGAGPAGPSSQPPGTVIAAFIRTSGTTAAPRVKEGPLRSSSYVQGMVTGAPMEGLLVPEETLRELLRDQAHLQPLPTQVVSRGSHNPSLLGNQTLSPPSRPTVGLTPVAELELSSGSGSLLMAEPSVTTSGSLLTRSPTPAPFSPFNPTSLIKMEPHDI

Turning to TGGGTT, the binding signal in the experiment with FLI1 was 1.17 fold enrichment (6-mer frequency, TF over GST control); in the experiment with ELK1 it was 1.11 fold enrichment (6-mer frequency, TF over GST control); with GABPA, 1.18 fold enrichment (6-mer frequency, TF over GST control); with ERG, 1.1 fold enrichment (6-mer frequency, TF over GST control); with ELF1, 1.1 fold enrichment (6-mer frequency, TF over GST control); in the experiment with EHF it was 1.18 fold enrichment (6-mer frequency, TF over GST control). Also, the binding signal in the experiment with SPI1 was 1.01 fold enrichment (6-mer frequency, TF over GST control); with SPIB, 1.02 fold enrichment (6-mer frequency, TF over GST control); with ELK3, 1.01 fold enrichment (6-mer frequency, TF over GST control); in the experiment with ETV5, 1.06 fold enrichment (6-mer frequency, TF over GST control); with HSF1 it was 1.03 fold enrichment (6-mer frequency, TF over GST control); in the experiment with SPIC, 1.07 fold enrichment (6-mer frequency, TF over GST control). Besides, the binding signal with ELF4 was 1.09 fold enrichment (6-mer frequency, TF over GST control); with ELK4 it was 1.03 fold enrichment (6-mer frequency, TF over GST control); in the experiment with ETV2 it was 1.08 fold enrichment (6-mer frequency, TF over GST control); with ELF3 it was 1.11 fold enrichment (6-mer frequency, TF over GST control).
